Experimental data: PubChem BioAssay AID1159580 (chemical genetic matrix, 2015)
Screen size: about 5,500 compounds; about 2,000 (36%) were called active. Another 18% or so got no clear call; they are omitted. Rule as the data show it: active = normalized growth mostly below about 0.91 (no sharp cut-off); inconclusive = no clear call, values can overlap the other calls; inactive = mostly above about 0.92. Some of the results follow.

Assay: chemical genetic growth profiling, strain panel (AID 1159580);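 also: tested at 20 µM; growth read once vehicle control cultures reached saturation at 30 °C; 1 = growth at the plate median or of vehicle wells; lower values mean less growth of the strain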
Conditions: growth OD

Measured: normalized growth

CC1(C)S[C@@H]2[C@H](NC(=O)[C@H](N)c3ccccc3)C(=O)N2[C@H]1C(=O)O
inactive: S. cerevisiae deletion strains, locus YJR043C, strain POL32, active compounds read low 1 | S. cerevisiae deletion strains, locus YJR066W, strain TOR1, active compounds read low 0.981 | S. cerevisiae deletion strains, locus YKL009W, strain mrt4, active compounds read low 1.01 | S. cerevisiae deletion strains, locus YKL068W, active compounds read low 1 | S. cerevisiae deletion strains, locus YKL085W, strain MDH1 (second series), active compounds read low 1.01 | S. cerevisiae deletion strains, locus YKL085W, strain MDH1, active compounds read low 1.01 | S. cerevisiae deletion strains, locus YKL160W, strain elf1, active compounds read low 0.93 | S. cerevisiae deletion strains, locus YKL190W, strain CNB1, active compounds read low 1.01 | S. cerevisiae deletion strains, locus YKR001C, strain vps1, active compounds read low 0.991 | S. cerevisiae deletion strains, locus YKR026C, strain gcn3, active compounds read low 0.972 | S. cerevisiae deletion strains, locus YKR091W, strain srl3, active compounds read low 0.962 | S. cerevisiae deletion strains, locus YLL001W, strain dnm1, active compounds read low 1 | S. cerevisiae deletion strains, locus YLL026W, active compounds read low 0.966 | S. cerevisiae deletion strains, locus YLL041C, strain sdh2, active compounds read low 0.976 | S. cerevisiae deletion strains, locus YLR027C, strain aat2, active compounds read low 0.983 | S. cerevisiae deletion strains, locus YLR039C, strain RIC1, active compounds read low 0.993 | S. cerevisiae deletion strains, locus YLR058C, strain SHM2, active compounds read low 1.01 | S. cerevisiae deletion strains, locus YLR102C, strain apc9, active compounds read low 0.997 | S. cerevisiae deletion strains, locus YLR113W, strain HOG1, active compounds read low 1.04 | S. cerevisiae deletion strains, locus YLR221C, strain rsa3, active compounds read low 1.02 | S. cerevisiae deletion strains, locus YLR258W, strain gsy2, active compounds read low 0.981 | S. cerevisiae deletion strains, locus YLR262C, strain YPT6 (second series), active compounds read low 0.983 | S. cerevisiae deletion strains, locus YLR262C, strain YPT6, active compounds read low 1.08 | S. cerevisiae deletion strains, locus YLR268W, strain sec22, active compounds read low 1.01 | S. cerevisiae deletion strains, locus YLR320W, strain mms22, active compounds read low 1 | S. cerevisiae deletion strains, locus YLR330W, strain CHS5, active compounds read low 1.01 | S. cerevisiae deletion strains, locus YLR342W, strain FKS1 (second series), active compounds read low 1.01 | S. cerevisiae deletion strains, locus YLR342W, strain FKS1, active compounds read low 0.985 | S. cerevisiae deletion strains, locus YLR357W, strain rsc2, active compounds read low 0.928 | S. cerevisiae deletion strains, locus YLR370C, strain arc18, active compounds read low 0.951 | S. cerevisiae deletion strains, locus YLR371W, strain rom2, active compounds read low 1 | S. cerevisiae deletion strains, locus YLR384C, strain iki3, active compounds read low 0.97 | S. cerevisiae deletion strains, locus YLR418C, strain cdc73, active compounds read low 0.998 | S. cerevisiae deletion strains, locus YML016C, strain PPZ1, active compounds read low 1.01 | S. cerevisiae deletion strains, locus YML032C, strain rad52, active compounds read low 0.994 | S. cerevisiae deletion strains, locus YML120C, strain ndi1, active compounds read low 0.995 | S. cerevisiae deletion strains, locus YML124C, strain tub3, active compounds read low 1 | S. cerevisiae deletion strains, locus YMR058W, strain fet3, active compounds read low 0.968 | S. cerevisiae deletion strains, locus YMR078C, strain ctf18, active compounds read low 1.01 | S. cerevisiae deletion strains, locus YMR125W, strain sto1, active compounds read low 0.964 | S. cerevisiae deletion strains, locus YMR129W, active compounds read low 0.967 | S. cerevisiae deletion strains, locus YMR205C, strain PFK2, active compounds read low 0.993 | S. cerevisiae deletion strains, locus YMR223W, strain ubp8, active compounds read low 1.01 | S. cerevisiae deletion strains, locus YMR231W, strain pep5, active compounds read low 0.985 | S. cerevisiae deletion strains, locus YMR307W, strain GAS1, active compounds read low 0.926 | S. cerevisiae deletion strains, locus YNL067W, strain RPL9B, active compounds read low 1.02 | S. cerevisiae deletion strains, locus YNL071W, strain lat1, active compounds read low 0.977 | S. cerevisiae deletion strains, locus YNL128W, strain TEP1, active compounds read low 1.03 | S. cerevisiae deletion strains, locus YNL183C, strain NPR1, active compounds read low 0.975 | S. cerevisiae deletion strains, locus YNL209W, strain ssb2, active compounds read low 0.956 | S. cerevisiae deletion strains, locus YNL233W, strain BNI4, active compounds read low 1.01 | S. cerevisiae deletion strains, locus YNL248C, strain rpa49, active compounds read low 0.907 | S. cerevisiae deletion strains, locus YNL250W, strain rad50, active compounds read low 0.998 | S. cerevisiae deletion strains, locus YNL271C, strain bni1, active compounds read low 1.03 | S. cerevisiae deletion strains, locus YNL298W, strain CLA4, active compounds read low 1.01 | S. cerevisiae deletion strains, locus YNL307C, strain MCK1, active compounds read low 1 | S. cerevisiae deletion strains, locus YNL322C, strain KRE1 (second series), active compounds read low 0.97 | S. cerevisiae deletion strains, locus YNR049C, strain mso1, active compounds read low 0.946 | S. cerevisiae deletion strains, locus YNR052C, strain pop2, active compounds read low 1 | S. cerevisiae deletion strains, locus YOL006C, strain TOP1, active compounds read low 1.04 | S. cerevisiae deletion strains, locus YOL012C, strain htz1 0.815 | S. cerevisiae deletion strains, locus YOL147C, strain pex11, active compounds read low 1.01 | S. cerevisiae deletion strains, locus YOR001W, strain rrp6, active compounds read low 1 | S. cerevisiae deletion strains, locus YOR061W, strain CKA2, active compounds read low 1.02 | S. cerevisiae deletion strains, locus YOR069W, strain VPS5, active compounds read low 1.01 | S. cerevisiae deletion strains, locus YOR070C, strain gyp1, active compounds read low 0.981 | S. cerevisiae deletion strains, locus YOR080W, strain dia2, active compounds read low 0.959 | S. cerevisiae deletion strains, locus YOR083W, strain WHI5, active compounds read low 0.917 | S. cerevisiae deletion strains, locus YOR106W, strain vam3, active compounds read low 0.914 | S. cerevisiae deletion strains, locus YOR136W, strain idh2, active compounds read low 0.995 | S. cerevisiae deletion strains, locus YOR144C, strain elg1, active compounds read low 0.998 | S. cerevisiae deletion strains, locus YOR184W, strain ser1, active compounds read low 0.999 | S. cerevisiae deletion strains, locus YOR231W, strain MKK1, active compounds read low 1.02 | S. cerevisiae deletion strains, locus YOR265W, strain rbl2, active compounds read low 0.962 | S. cerevisiae deletion strains, locus YOR270C, strain vph1, active compounds read low 0.951 | S. cerevisiae deletion strains, locus YOR290C, strain snf2, active compounds read low 0.92 | S. cerevisiae deletion strains, locus YOR316C, strain cot1, active compounds read low 1 | S. cerevisiae deletion strains, locus YPL051W, strain arl3, active compounds read low 0.947 | S. cerevisiae deletion strains, locus YPL055C, strain LGE1, active compounds read low 1.02 | S. cerevisiae deletion strains, locus YPL078C, strain atp4, active compounds read low 0.953 | S. cerevisiae deletion strains, locus YPL106C, strain sse1, active compounds read low 0.976 | S. cerevisiae deletion strains, locus YPL240C, strain hsp82, active compounds read low 0.974 | S. cerevisiae deletion strains, locus YPL256C, strain CLN2, active compounds read low 1.05 | S. cerevisiae deletion strains, locus YPR119W, strain clb2, active compounds read low 1.01 | S. cerevisiae deletion strains, locus YPR141C, strain kar3, active compounds read low 1 | S. cerevisiae deletion strains, locus YPR163C, strain tif3, active compounds read low 0.999 | S. cerevisiae deletion strains, locus YPR167C, strain met16, active compounds read low 1.02 | S. cerevisiae deletion strains, strain wtn01, active compounds read low 1.01 | S. cerevisiae strains, strain wild type, active compounds read low 1.02
